Laboratory results from article PMC5540273 (PLoS ONE, 2017).
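Note: KINOMEscan kinase panel screen.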

The compounds below were run on SLK. Details: concentration: 1 μM, replicates: in singlicate; n = 1.
In the case of `CN(c1ccc(NC(=O)Nc2cc(C(F)(F)F)ccc2F)cc1)c1ccnc(Nc2ccc(S(N)(=O)=O)cc2)n1` [GW809893], the “%Inh” value is reported as 96.3%. With `Nc1ncnc2c1nc(-c1ccccc1)n2-c1ccccc1` [SKF-97293] the “%Inh” value was 0%. For `CN1CCN(CCCNc2nccc(-c3c(-c4ccc(F)cc4)nn4cc(C(F)(F)F)ccc34)n2)CC1` [GW621581], the “%Inh” value was 42%. With `O=C(Nc1cccc(-c2nn3ccccc3c2-c2ccnc(Nc3cccc(C(F)(F)F)c3)n2)c1)c1c(F)cccc1F` [GSK292658] the “%Inh” value was 54%. In the case of `COc1cc(Nc2nccc(N3CCC(NC(=O)Nc4cccc(C(C)=O)c4)C3)n2)cc(OC)c1OC` (stereo not shown) [GSK1379753], the “%Inh” value is reported as 30%. For `Cl.Cl.NCC(C(=O)Nc1cc(Br)c(-c2ccnc3[nH]ccc23)s1)c1ccccc1` (stereo not shown) [GSK1269851], the “%Inh” value was 14%. For `COc1ccc(Nc2nccc(NCCNC(=O)c3cc4ccccc4s3)n2)cc1` [GSK1379896], the “%Inh” value was 18%. In the case of `Cc1ccc(F)c(C(=O)Nc2cccc(-c3nn4ccccc4c3-c3ccnc(Nc4cccc(F)c4)n3)c2)c1F` [GSK361061], the “%Inh” value is reported as 94.2%. In the case of `Cl.Cl.NCC(NC(=O)c1cc(-c2ccccc2)c(-c2ccnc3[nH]ccc23)s1)c1ccccc1` (stereo not shown) [GSK1321561], the “%Inh” value is reported as 31%. With `Cc1cccc(Nc2nc(N[C@H]3CCNC3)ncc2C(N)=O)c1.Cl` [GSK2197149] the “%Inh” value was 30%. With `COc1cccc(C2=C(Nc3ccc(Cl)c(C(=O)O)c3)C(=O)NC2=O)c1` [SB-390769] the “%Inh” value was 16%. `O=C(Nc1cccc(-c2nn3ccccc3c2-c2ccnc(Nc3cccc(F)c3)n2)c1)c1c(F)ccc(F)c1Cl` [GSK357952] was tested, and the “%Inh” value was 91.2%. For `COc1cccc(NC(=O)NC2CCN(c3ccnc(Nc4cc(OC)c(OC)c(OC)c4)n3)C2)c1` (stereo not shown) [GSK1379763], the “%Inh” value was 42%. With `O=c1[nH]cc(-c2ccc(N3CCOCC3)cc2)c2sc(-c3cn[nH]c3)cc12` [GSK2276055] the “%Inh” value was 0%. In the case of `CC(C)(C)c1ccc2nccc(Nc3cccc(O)c3)c2c1` [GW856795], the “%Inh” value is reported as 55%. In the case of `COc1ccc(Nc2nccc(N3CCC(NC(=O)Nc4cccc(OC)c4)C3)n2)cc1` (stereo not shown) [GSK1379742], the “%Inh” value is reported as 17%. `CCS(=O)(=O)c1ccc(OC)c(Nc2nccc(-c3c(-c4cccc(NC(=O)c5c(F)cccc5F)c4)nn4ncccc34)n2)c1` [GSK326180] was tested, and the “%Inh” value was 54%. In the case of `CC(C)c1nc(-c2cccc(NS(=O)(=O)c3c(F)cccc3F)c2F)c(-c2ccnc(Nc3ccc(N4CCOCC4)nc3)n2)s1` [GSK2008607], the “%Inh” value is reported as 97%. With `Fc1ccc(-c2ncn(C3CCNCC3)c2-c2ccnc(Oc3ccc(-c4ccccc4)cc3)n2)cc1` [SB-245391] the “%Inh” value was 0%. In the case of `O=C(Nc1n[nH]c2cc(-c3ccoc3)ccc12)C1CC1` [SB-738481], the “%Inh” value is reported as 2%. In the case of `Nc1ncc(-c2cccnc2)c2scc(-c3ccc4c(c3)CCN4C(=O)Cc3ccccc3)c12` [GSK683281], the “%Inh” value is reported as 33%. For `Nc1ncc(-c2ccc3nccc(-c4ccncc4)c3c2)cc1S(=O)(=O)N1CCOCC1` [GSK1627798], the “%Inh” value was 36%. In the case of `C[C@@H]1CC[C@@H](C(=O)Nc2ccccc2)CN1c1cc(-c2ccc3c(N)n[nH]c3c2)nc(N)n1` [GSK2286062], the “%Inh” value is reported as 1%. In the case of `Cn1cc(-c2ccc3c(c2)CCN3C(=O)Cc2cccc(F)c2)c2c(N)ncnc21` [GSK2603358], the “%Inh” value is reported as 55%. `Cc1ccc(C(=O)N2CC[C@@H](O)C2)cc1-n1c(C)cc(OCc2ccc(F)cc2F)c(Br)c1=O` was tested, and the “%Inh” value was 0%. For `CN1CCN(Cc2cccc(-c3ccc4c(Nc5ccc(Oc6ccccc6)cc5)ccnc4c3)c2)CC1` [GW578342], the “%Inh” value was 0%. For `CN(C)S(=O)(=O)c1cc(-c2ccc3nccc(-c4cccc(S(N)(=O)=O)c4)c3c2)cnc1N` [GSK1669921], the “%Inh” value was 2%. For `COc1cc(Nc2nccc(-c3c(-c4cccc(NC(=O)c5c(F)cccc5F)c4)nn4ncccc34)n2)cc(OC)c1OC` [GSK327238], the “%Inh” value was 99.2%. In the case of `COCCOCCOc1cc2ncc3c4ccc(C#N)cc4[nH]c3c2cc1OC`, the “%Inh” value is reported as 45%. In the case of `Cc1ccc(C(=O)Nc2ccc(Nc3ccnc4cc(-c5nccs5)ccc34)cc2O)cc1.Cl` [GW494702], the “%Inh” value is reported as 30%. For `CC(=O)N1CCN(c2ccc(Nc3nccc(-c4sc(C(C)C)nc4-c4cccc(NS(=O)(=O)c5cccc(Cl)c5)c4)n3)cn2)CC1` [GSK1660437], the “%Inh” value was 72%.
